Pf growth 48h: P. falciparum growth inhibition at 48 hours (one generation); Potency, µM (series often up to 28.7 µM), for the others: at the top dose activity change, negative = inhibition, most hits filed as inhibitors; P. falciparum luciferase growth in erythrocytes, 48 h; 5.9% of 310,000 active; further: potency means the concentration at half of the fitted maximal effect; on the % scale 0 is the no-effect control and ±100 the full control effect
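Here the parasites carry a stable luciferase gene and grow inside erythrocytes in Albumax-based RPMI medium with compound for one erythrocytic cycle. Activity is scored as loss of luminescent signal.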
Cycloheximide cs: counter-screen for Shiga toxin inhibitors: cycloheximide protein synthesis inhibition; max response, %; 12% of 300,000 active; cell reporter, cycloheximide protein synthesis inhibition counterscreen; in the data active means max response mostly above about 13%, no sharp cut-off; inactive means mostly below about 14%; further: read at 38.3 µM for the half of the compounds with a filed dose; 0% is about no effect
Pf growth 96h: P. falciparum growth inhibition at 96 hour, primary screen for plastid delayed-death inhibitors | Potency, µM (titrated, usually from 28.7 µM), without a hit: at the top dose activity change, negative = inhibition, actives largely listed as inhibitors | 6.9% of 320,000 active | AID 504834 | P. falciparum luciferase reporter growth, 96 h; further: potency means the concentration at half of the fitted maximal effect; on the % scale 0 is the no-effect control and ±100 the full control effect
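Delayed-death screen, second-generation endpoint: infected erythrocytes, 2% hematocrit, 0.05% parasitemia final; 96 hours at 37 C, 5% CO2; luciferase detection reagent; luminescence decrease equals reduced growth.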
Shiga toxin inh: inhibitors of Shiga toxin in Vero cells. 9.2% of 290,000 active. inhibition, % at 38.7 µM. Vero cells, Shiga toxin protein synthesis inhibition reporter; in the data active means inhibition mostly above about 28%, no sharp cut-off; inactive means mostly below about 43%; further: 0% is about no effect
* marks the source's active call; other numbers are inactive results; ? = inconclusive; . = no result given; [ ] = remark or other dose. Compounds with a hit are over-represented: about 21% of the library has one in this group of screens. Unless noted, the call rests on the fitted dose curve; in most records, active means well fitted inhibition curve with a large enough effect; inconclusive means small, poorly fitted or top-dose-only effect, or another doubt; inactive means no such curve, though single readings can be large or run the other way.

SMILES	Pf growth 48h	Cycloheximide cs	Pf growth 96h	Shiga toxin inh
CC(C)CNc1c(N)c(=O)oc2ccccc12	?	-2	.	-15
Cc1ccc(CNCc2ccc3c(c2)OCO3)cc1	28%	3	?	-1
N#Cc1ccsc1NC(=O)CSc1ncnc2ccccc12	-2%	15*	.	12
Cc1ccc(S(=O)(=O)N2CCN(C(=O)c3n[nH]c4ccccc34)CC2)cc1	2.6µM*	.	12µM*	.
O=C(Nc1ccc2nc(-c3cccs3)[nH]c2c1)c1cccs1	53%	2	.	-6
C/C(=N/N1CCN(c2ccccn2)CC1)c1ccc([N+](=O)[O-])cc1	38%	31*	140%	21*
COCCNc1c2c(nc3c(-c4ccccc4)c(C)nn13)CCCC2	?	2	9%	-9
CCC1=C(OC(=O)N(CC)CC)N2C(=O)OC(=NCCc3c[nH]c4ccccc34)[C@]2(Cc2ccccc2)[C@H]2C1=CC[C@H]1C(=O)N(C)C(=O)[C@H]12	10µM*	-6	12µM*	9
O=C1c2ccccc2NC(c2ccccc2Cl)N1N=C1CCCCCC1 (stereo not given)	97%	37*	-9%	89*
N#Cc1nc(-c2cccc3ccccc23)oc1NCCN1CCOCC1	-13%	15*	23%	33
COc1ccc(CCNC(=O)c2cc(-c3ccc(C)c(C)c3O)n[nH]2)cc1OC	.	11	15µM*	6
CCn1c(SCC(=O)Nc2ccc(OC)c(S(=O)(=O)N3CCCCC3)c2)nnc1C1CC1	-19%	.	?	.
CCOc1ccc(NC(=O)C(C)Oc2ccccc2C(=O)Nc2ccc(C)c(Cl)c2)cc1 (stereo not given)	?	22*	?	111*
Nc1ccc(C(=O)N2CCN(S(=O)(=O)c3ccc(Cl)s3)CC2)cc1[N+](=O)[O-]	-17%	.	?	.
O=[N+]([O-])c1ccc(Oc2cccc3cccnc23)c([N+](=O)[O-])c1	10µM*	-2	13µM*	-8
O=C(NCc1ccccn1)c1ccc(OC2CCN(Cc3ccc(CO)o3)CC2)cc1	30%	-2	-28%	-10
COc1ccc(Cn2c(=O)[nH]c3cc(C(=O)N4CCN(c5ccc(C(C)=O)cc5)CC4)ccc3c2=O)cc1	-20%	-1	12µM*	-8
Nc1nc(NCCc2ccccc2)nc(NCc2ccccc2)c1[N+](=O)[O-]	9.3µM*	1	?	-4
COc1cc(/C=C/C(=O)O)cc(OC)c1	31%	-1	35%	-6
Cc1ccc(NC(=O)CN(C)C(C)C(=O)Nc2ccc(S(=O)(=O)N3CCCC3)cc2)cc1 (stereo not given)	12µM*	.	12µM*	.
Cc1cc(CNC(=O)C2(C(F)(F)F)C/C(=C\Cc3ccccc3)CCCO2)nn1C (stereo not given)	.	-2	.	-4
C/C(CC(=O)NCc1ccccc1Cl)=N/NC(=O)c1ccccn1	38%	25*	10%	79*
FC(F)(F)c1cccc(Cc2noc(CN3CCCC(OCc4ccccn4)C3)n2)c1 (stereo not given)	-3%	2	15µM*	-1
Cc1ncoc1C(=O)Nc1cccc(Cl)c1C	39%	16*	7%	15
COc1ccc2c(=O)cc(C(F)(F)C(F)(F)F)oc2c1	4%	8	-23%	-9
SMILES	Pf growth 48h	Cycloheximide cs	Pf growth 96h	Shiga toxin inh
O=C(NC(=S)N1CCN(c2ccc(F)cc2)CC1)C12CC3CC(CC(C3)C1)C2	?	-3	?	-26
O=C(c1ccccc1OCc1ccc(Cl)cc1)N1CCN(c2ccccn2)CC1	?	.	0%	.
Cc1ccc(C(=O)NC(=S)N(C)C2CCCCC2)cc1Br	?	12	?	23
Cc1ccc(NC(=O)Cc2nc(CCl)cs2)cc1	2%	-3	-2%	9
O=C1Nc2ccccc2C12OCC1(CO2)COC2(OC1)C(=O)Nc1ccccc12 (stereo not given)	.	4	38%	-8
S=C(Nc1ccccc1Cl)N(Cc1cccnc1)Cc1ccco1	4.1µM*	-1	?	-19
COc1ccc(/C=C2\CCC(C3CCCC3)C2=O)cc1Cn1cccn1 (stereo not given)	-25%	1	2%	3
O=C(N1CCOCC1)N1CCN(c2nc(-c3ccc(F)cc3)cs2)CC1	-12%	10	7.4µM*	-3
Cc1ccccc1Nc1nc(N)nc(-c2oc3ccccc3c2C)n1	116%	64*	99%	122*
CC(=O)Nc1sc2c(c1C(c1cccc(Cl)c1)N1CCN(CCO)CC1)CCCC2 (stereo not given)	?	-1	-25%	-5
COc1cccc(NC(=O)CSc2nc3ncc(Br)cc3[nH]2)c1	24%	-3	6%	26
CC(CCc1ccccc1)NC(=O)c1ccc2nc(N3CCOCC3)sc2c1 (stereo not given)	14%	5	?	-9
Cc1nnc(NC(=O)CSc2nnc(NC(=O)C(C)(C)C)s2)s1	-51%[1.15 µM]	-9	-8%	-5
C/C(=N\Nc1cc(N2CCOCC2)ncn1)c1cccc([N+](=O)[O-])c1	-10%	9	29%	11
O=C(Nc1ccccc1Cl)c1ccc([N+](=O)[O-])o1	-30%	60*	166%	110*
Cc1ccc(S(=O)(=O)N2CCC(=O)N(C(COCc3ccc(Cl)cc3)Cc3ccccc3)CC2)cc1 (stereo not given)	12µM*	0	10µM*	40
O=C1CC(N2CCN(c3ccc(C(=O)c4ccc(F)cc4)cc3)CC2)C(=O)N1 (stereo not given)	31%	18*	.	31
CCOc1ccc(C(=O)Nc2cccc3ncccc23)cc1Cl	-4%	4	?	.
NS(=O)(=O)c1ccc(CCNC(=O)COC(=O)CN2C(=O)C3CCCCC3C2=O)cc1 (stereo not given)	1%	-2	5%	-4
CCn1ccc(C(=O)NC2CCCC2)n1	11%	2	-13%	14
Cc1ccccc1C(=O)NC1CC2CCCC(C1)N2Cc1ccccc1 (stereo not given)	-3%	1	?	-6
CSc1nnc(-c2sc(-c3ccccc3)nc2C)n1C	34%	12*	14%	55
O=C1C(=O)N(c2nccs2)C(c2ccccc2F)/C1=C(\O)c1ccc2c(c1)OCCO2 (stereo not given)	-18%	32*	-15%	33
CCc1nonc1NC(=O)c1oc2cc(C)c(C)cc2c1C	75%	25*	9%	37
O=C(NCN1CCOCC1)c1cnccn1	-16%	-3	37%	8
SMILES	Pf growth 48h	Cycloheximide cs	Pf growth 96h	Shiga toxin inh
CCC(C)N(C(=O)CSc1nnc(-c2ccco2)n1C)C1CCS(=O)(=O)C1 (stereo not given)	-22%	.	26%	.
COc1ccc(Nc2nnc(-c3ccc(C)cc3)c3ccccc23)cc1C(=O)N1CCCCC1	6.6µM*	-3	1.2µM*	-7
O=C(NCc1ccco1)c1ccc(-c2csnn2)cc1	?	8	20%	24
CSc1ccccc1C(=O)Nc1cc2c(cc1C(=O)O)OCCCO2	1%	-3	-1%	-4
COc1ccc(C2=NOC(CN3C(=O)c4ccccc4S3(=O)=O)C2)cc1 (stereo not given)	117%	64*	-8%	125*
COC(=O)CCNCCSc1nnc(-c2ccco2)n1Cc1ccccc1	-13%	-4	-9%	-8

Source: PubChem (National Center for Advancing Translational Sciences (NCATS))
